Sampled rows, rich in hits. Any-hit rate of the full collection: about 4.3%.
D3 ag: activates the human D3 dopamine receptor; actives 0.58% (n = 410,000); P35462; AID 652048; max activation, %; D3R DiscoveRx beta-arrestin cells, luminescence, 90 min; in the data active means max activation above about 30%
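Agonist mode: compounds and dopamine controls were applied to plated cells for 90 min at 37 degrees C after an overnight attachment at 1500 cells/well. Luminescent read-out followed 30 - 60 minutes at room temperature with DiscoveRx detection reagent.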
GLP1R ag: GLP-1 receptor (human) agonism; HEK293 GLP-1R CRE-luciferase, luminescence, 4-6 h; cells express a hypersensitive GLP-1R form; actives 0.007% (n = 380,000); Potency, µM (highest dose often 45.6 µM), most hits filed as activators; AID 624172
Target sequence (P43220 whole entry, looked up): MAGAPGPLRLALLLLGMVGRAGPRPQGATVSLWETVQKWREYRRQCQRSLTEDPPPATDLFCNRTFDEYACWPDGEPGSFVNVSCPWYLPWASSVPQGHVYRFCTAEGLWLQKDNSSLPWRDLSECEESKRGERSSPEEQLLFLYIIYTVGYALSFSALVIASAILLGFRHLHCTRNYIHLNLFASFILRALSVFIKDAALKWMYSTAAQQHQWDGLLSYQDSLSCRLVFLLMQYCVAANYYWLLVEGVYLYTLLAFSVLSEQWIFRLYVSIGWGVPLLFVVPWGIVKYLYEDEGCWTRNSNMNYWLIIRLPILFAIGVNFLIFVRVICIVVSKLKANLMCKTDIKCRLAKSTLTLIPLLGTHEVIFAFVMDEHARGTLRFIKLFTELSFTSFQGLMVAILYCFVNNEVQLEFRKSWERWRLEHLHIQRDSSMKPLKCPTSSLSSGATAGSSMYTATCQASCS
GLP-1R inv ag: inverse agonists of human GLP-1 receptor; P43220; Potency, µM (doses to about 38.3 µM), usual class: inhibitors; HEK293 GLP-1R CRE-luciferase, luminescence, 24 h; GLP-1R form is constitutively active; actives 1.6% (n = 410,000); further: nearly all actives have a fitted effect of over 55% in size
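Seeding at 200 cells/uL, 12 h culture, 24 hr compound treatment, then luciferase reagent and a luminescence read; cells are HEK293 stably expressing a constitutively active GLP-1R plus cAMP-responsive luciferase.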
D3 antag: antagonists of human D3 dopamine receptor. max response, negative = inhibition, %. D3R cells, DiscoveRx beta-arrestin luminescence, antagonist mode; stronger effect = lower value. actives 2.5% (n = 360,000); in the data active means max response below about -50%; inconclusive means no clear call, values can overlap the other calls
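Cells expressing the human receptor were seeded at 1500 cells/well, incubated overnight at 37 degrees C in 5% CO2, then exposed to library compounds with dopamine controls for 90 minutes at 37 degrees C before luminescent detection.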
A number is an active result; . = inactive; ? = inconclusive; / = not tested or not shown; ! = not confirmed by another sample. Unless noted, the call rests on the fitted dose curve; in most records, active means well fitted curve in the direction sought with a large enough effect; inconclusive means small, poorly fitted or top-dose-only effect, or another doubt; inactive means no such curve, though single readings can be large; an effect the other way counts as inactive or inconclusive.

SMILES	D3 ag	GLP1R ag	GLP-1R inv ag	D3 antag
Clc1cccc(Cl)c1CN1CCN(c2ccccc2)CC1	.	.	.	?
O=S(=O)(c1ccc(Cl)cc1)N1CCN(C2CCN(Cc3ccccc3)CC2)CC1	.	.	?	-63
O=C(Nc1cccc(C(F)(F)F)c1)C1CCCN1S(=O)(=O)c1cccc2nsnc12 (stereo not drawn)	.	/	?	/
COc1ccc(S(=O)(=O)N2CCN(C(=O)c3ccc(COc4ccccc4)o3)CC2)cc1	.	.	?	.
CCCC[N+]12C3C[C@H](C4[C@H](O)[C@]5(C[C@@H]41)c1ccccc1N(C)[C@@H]35)[C@H](CC)[C@H]2O (stereo partly drawn)	.	.	.	.
O=[N+]([O-])c1ccc(N2CCNCC2)cc1NCc1ccco1	.	.	.	.
Cc1ccc2c(c1)[C@]13CCCC[C@@H]1[C@H](C2)N(C)CC3	.	/	/	/
CN1CCN(c2ccc([N+](=O)[O-])c(NCC3CCCO3)c2)CC1 (stereo not drawn)	44.2	.	?	.
CC(C)(Oc1ccc(Cl)cc1)C(=O)OCC(=O)N1CCN(c2ccccc2)CC1	.	.	?	.
C=C1C(=O)O[C@@H]2C[C@@H](C)[C@@H]3C=CC(=O)[C@@]3(C)[C@@H](O)[C@H]12	.	.	2.51µM	-102.1
COc1ccccc1CN1CCCCC1c1cccnc1 (stereo not drawn)	32.9	.	.	.
COc1ccccc1N1CCN(Cc2cccc(OC)c2O)CC1	.	.	.	-101
OC(COCc1ccc(Cl)cc1)CN1CC=C(c2ccccc2)CC1 (stereo not drawn)	33.7	.	?	?
Clc1ccccc1CN1CCN(c2ccccc2)CC1	.	.	.	.
CC(=O)[C@@]1(O)CC[C@H]2[C@@H]3CCC4=CC(=O)CC[C@]4(C)C3(F)[C@@H](O)C[C@@]21C (stereo partly drawn)	.	/	/	/
CCCCCCN1CCN(c2ccccc2Cl)CC1	.	.	.	-115.4
COc1ccc([C@@H]2COc3c(ccc4c3C=CC(C)(C)O4)C2)c(OC)c1	33.1	.	?	.
Clc1ccc(COC(Cn2ccnc2)c2ccc(Cl)cc2Cl)c(Cl)c1 (stereo not drawn)	46.6!	.	?	.
C[C@@H]1[C@@H]2Cc3ccc(O)cc3[C@@]1(C)CCN2CCc1ccccc1	.	/	/	/
Cc1cc(O)c(CN2CC=C(c3ccccc3)CC2)cc1C(C)C	.	.	.	-72.7
CC(C)Oc1ccc(CC2(CCc3ccncc3)C(=O)NC(=O)NC2=O)cc1	32.8	.	.	.
O=C(Cc1c(Cl)cccc1Cl)N1CCN(Cc2ccccc2)CC1	.	.	?	-50.8
O=c1[nH]c(=S)n(CCC2=CCCCC2)c(O)c1C=NC1CCN(Cc2ccccc2)CC1	.	.	.	.
Cc1ccc(C(=O)Nc2nc3ccccc3n2CCN2CCCC2)cc1	.	.	?	-60.6
CC(C)Oc1ccc(C(=O)Nc2ccc3c(c2)CCCN3C(=O)c2cccs2)cc1	.	/	?	/
SMILES	D3 ag	GLP1R ag	GLP-1R inv ag	D3 antag
O=S(=O)(c1ccc(Cl)cc1)N1CC1c1ccccc1 (stereo not drawn)	.	.	.	.
O=S(=O)(c1ccc(F)cc1)N1CCCCC1c1cccnc1 (stereo not drawn)	.	.	.	.
C=CCOC(Cn1ccnc1)c1ccc(Cl)cc1Cl (stereo not drawn)	.	.	?	.
CN1C2CCC1CC(OC(=O)c1ccc([N+](=O)[O-])cc1)C2 (stereo not drawn)	.	.	3.98µM	.
COc1ccc(OC)c(C(O)C2CCCCN2)c1 (stereo not drawn)	.	.	.	-61.3
CCOC(=O)[C@]12Cc3cc(C)ccc3[C@H]1N(Cc1ccccc1)C(=O)c1cc(F)c(F)cc12	.	.	11.2µM	.
CCCOP(=O)(c1ccc(N(C)C)cc1)C(O)c1ccc(Cl)cc1Cl (stereo not drawn)	.	.	?	.
Cc1ccc(Cn2nnnc2CN2CCC(n3nnc4cc(C(F)(F)F)ccc43)CC2)cc1	.	.	10µM	.
CC[n+]1c(-c2ccccc2)c2cc(N)ccc2c2ccc(N)cc21	.	.	5.62µM	.
CN1CCN(c2ccc([N+](=O)[O-])c(N)c2)CC1	.	.	.	.

Screening data: PubChem BioAssay, National Center for Advancing Translational Sciences (NCATS)
